A selection: hits, their analogues and other compounds. The true share with any hit is near 8%.
FBPA coupling cs: coupling enzyme interference in Giardia aldolase counter-screen. coupling enzyme system counterscreen, AmpLite Red fluorescence. activity change, negative = inhibition, % at 58.2 µM, hits read low. hit rate 0.67% among 290,000. AID 2472; in the data active = activity change below about -30%
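First, compound is pin-transferred into glyceraldehyde-3-phosphate coupling-enzyme reagent at 57.5 uM final and held 10 min at RT. Next, substrate, coupling system and AmpLite Red are added. After 20 min RT, fluorescence (525/598 nm) is read.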
TSHR antag: antagonists of human thyroid stimulating hormone receptor | TSHR-expressing cells, TSH-stimulated cAMP HTRF, 2 h; hits give low values | AID 504810 | hit rate 0.2% among 330,000 | P16473 | activity change, negative = inhibition, % at 11.5 µM;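 active = activity change below a set negative limit, meaning inhibition stronger than a set level, cut at about -70% in these data; inconclusive = activity change between two set negative limits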
Target sequence (P16473 whole entry, looked up): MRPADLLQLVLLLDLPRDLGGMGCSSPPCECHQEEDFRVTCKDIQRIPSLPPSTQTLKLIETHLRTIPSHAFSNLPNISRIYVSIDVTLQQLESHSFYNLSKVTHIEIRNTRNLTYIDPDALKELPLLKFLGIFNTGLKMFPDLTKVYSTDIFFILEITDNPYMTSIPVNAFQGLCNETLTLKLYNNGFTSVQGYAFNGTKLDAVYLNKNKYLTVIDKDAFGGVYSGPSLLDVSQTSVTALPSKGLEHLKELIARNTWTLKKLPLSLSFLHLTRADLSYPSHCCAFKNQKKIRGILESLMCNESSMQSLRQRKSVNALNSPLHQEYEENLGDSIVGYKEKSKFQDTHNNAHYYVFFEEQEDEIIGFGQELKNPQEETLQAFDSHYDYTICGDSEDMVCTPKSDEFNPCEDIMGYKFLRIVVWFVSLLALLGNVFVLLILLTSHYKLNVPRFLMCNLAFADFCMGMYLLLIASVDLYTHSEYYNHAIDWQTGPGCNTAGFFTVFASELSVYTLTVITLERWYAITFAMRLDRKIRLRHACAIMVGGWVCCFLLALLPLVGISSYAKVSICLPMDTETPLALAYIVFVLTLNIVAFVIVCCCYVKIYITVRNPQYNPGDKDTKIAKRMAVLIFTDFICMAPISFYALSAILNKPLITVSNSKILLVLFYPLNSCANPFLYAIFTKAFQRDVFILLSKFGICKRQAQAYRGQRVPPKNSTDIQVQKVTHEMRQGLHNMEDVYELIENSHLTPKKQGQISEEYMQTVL
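Read-out is FRET at 665 nm (cryptate excitation 337 nm) from a cryptate-tagged anti-cAMP antibody, competed by cell cAMP against cAMP-d2. Compounds are tested on freshly harvested TSHR cells challenged with 4nM TSH (EC80) for 2 hours at 37 deg C.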
ELG1 repair inh: blocks ELG1-dependent DNA repair in HEK293T cells; Potency, µM (top dose mostly 46.1 µM), without a hit: top-dose activity change, negative = inhibition, hits mostly inhibitors; HEK293T ELG1-luciferase reporter, luminescence, 16 h; DNA damage induced by 5-fluorouridine; AID 504467; hit rate 2.3% among 330,000; note: potency is the fitted concentration of half-maximal effect; nearly all actives have a fitted effect of over 55% in size
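HEK293T cells expressing luciferase-tagged ELG1 (2,000/well) received 5-Fluorouridine plus compound or DMSO for 16 hr at 37 °C. Luciferase was read by ONE-Glo luminescence after 30 min at room temperature.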
VP16 counter: Gal4-VP16 reporter inhibition counter-screen. Drosophila S2 Gal4-VP16 UAS-luciferase, luminescence, 20 h. Potency, µM (highest dose often 53.6 µM), for inactives: at the highest dose activity, negative = inhibition, hits mostly inhibitors. hit rate 3.5% among 310,000;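 note: Gal4-VP16 expression switched on by copper sulfate through the metallothionein promoter; potency is the fitted concentration of half-maximal effect; nearly all actives have a fitted effect of over 50% in size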
RORg inh: blocks mouse ROR gamma transcriptional activity. Potency, µM (top dose mostly 53.6 µM), without a hit: top-dose activity change, negative = inhibition, actives largely listed as inhibitors. hit rate 5.4% among 310,000. Drosophila S2 Gal4-RORgamma UAS-luciferase reporter, 20 h. P51450; note: potency is the fitted concentration of half-maximal effect; nearly all actives have a fitted effect of over 60% in size
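ROR gamma transcriptional activity was tracked as Gal4-UAS luciferase output in stably transfected Drosophila Schneider cells, with compound added 1 hr before 700 uM copper sulfate induction and a 20 hr ambient-temperature incubation.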
Active calls of the source: *; ? = inconclusive; nt = no result shown; [ ] = remark or other dose. Unless noted, calls come from the whole dose curve; as a rule, active = well fitted curve in the direction sought with a large enough effect; inconclusive = small, poorly fitted or top-dose-only effect, or another doubt; inactive = no such curve, though single readings can be large; an effect the other way counts as inactive or inconclusive. % is set by controls: 0 for no effect and ±100 for the full control effect.

SMILES	FBPA coupling cs	TSHR antag	ELG1 repair inh	VP16 counter	RORg inh
O/C(=C\c1nc2ccccc2nc1/C=C(\O)c1ccccc1)c1ccccc1	-47.9*	-16.7	?	4.8%[10 µM]	10µM*
O=C(Nc1ccccc1)N1CCC(C(=O)N2CCCC(C(F)(F)F)C2)CC1 (stereo not given)	nt	-5.1	0.3%	-4.0%	10.7%
COc1ccc(CCN(Cc2nc3ccccc3c(=O)[nH]2)C(=O)C2CC2)cc1	3.4	-0.7	?	12.6µM*	3.16µM*
Cc1ccc(-c2csc(N3CCN(S(=O)(=O)c4ccc5c(c4)NC(=O)CO5)CC3)n2)cc1	-0.4	1.4	7.5%	9.8%	-28.8%
CCOc1ccccc1N(CC(=O)Nc1ccc(OC)cc1OC)S(=O)(=O)c1ccccc1	-5.3	35.0	16.4µM*	4.4%	21.2%
COC(=O)NC(c1ccco1)[C@@]1(C(=O)OC)CCCC1=O (stereo not given in full)	0.9	nt	nt	-4.2%[10 µM]	-1.6%[10 µM]
Cc1ccccc1-n1c(SCc2csc(Nc3ccccc3)n2)nnc1-c1cccnc1	3.1	-6.6	?	?	?
COc1ccc(C(=O)NCc2nnc(SCC(=O)N3CCc4ccccc43)n2CCc2ccccc2)cc1	0.5	2.8	14.6µM*	-7.8%	?
CC(C)(C)c1ccc(C(=O)Nc2ccc(N3CCOCC3)cc2)cc1	-1.6	-7.1	18.4µM*	-7.7%	8.0%
Cc1ccc(NC(=O)c2cc3nc(C)cc(C)n3n2)cc1	-7.1	-5.7	?	10µM*	6.31µM*
COc1ccc(NC(=O)CN2CCN(c3c(C)cccc3C)CC2)cc1	1.4	15.7	-24.9%	nt	nt
Cc1cc2ncc(-c3ccc(Cl)cc3)c(N)n2n1	-2.3	-0.2	?	?	?
COc1ccc(Cl)cc1C(Nc1cccnc1)c1ccc2cccnc2c1O (stereo not given)	-5.8	-7.1	-11.4%	2.24µM*	1.12µM*
O=C(O)CCc1ccc(S(=O)(=O)Nc2ccccc2N2CCCCC2)cc1	nt	2.2	?	nt	nt
COCC(=O)N1CCC[C@@]2(CCN(Cc3ccccc3)C2)C1	0.6	nt	nt	1.4%	-5.9%
O=C(Nc1nccs1)c1cnccn1	-1.0	-5.6	18.4%	-8.6%	?
O=C(NC(=S)Nc1ccccc1F)C1CCCCC1	nt	-10.9	?	7.94µM*	8.91µM*
Cc1nnc(NC(=O)c2ccccc2NC(=O)c2ccccc2)s1	5.3	-11.4	?	-16.8%	17.8µM*
CCCc1cc(-c2ccc(O)c(OCC)c2)c(C#N)c(N)n1	-2.6	-12.0	?	4.7%	20.2%
O=C(NC(=S)Nc1cnc2ccccc2c1)c1ccccc1	0.1	2.2	?	?	5.62µM*
CC(OC(=O)/C=C/c1ccc2ccccc2n1)C(=O)N(C)c1ccccc1 (stereo not given)	nt	-9.0	?	nt	nt
COc1ccc(-c2cnnc(N/N=C/c3ccc(O)c(O)c3)n2)cc1	-2.2	-20.4	-24.3%	8.91µM*	?
Cc1cc(C)nc(SCc2ccc(C(=O)N/N=C/c3ccc(C(=O)O)cc3)cc2)n1	1.8	-7.8	-1.8%	-14.4%	-1.3%
COC(=O)[C@@]1(Cc2ccc(OC)cc2)[C@H]2c3cc(C(=O)N(C)C)n(Cc4ccccn4)c3C[C@H]2CN1C(=O)c1ccccc1	1.6	nt	nt	3.2%	-7.7%
COc1ccc(S(=O)(=O)N2CCOCC2)cc1NC(=O)CCNC(=O)c1ccc([N+](=O)[O-])cc1	nt	0.9	?	nt	nt
SMILES	FBPA coupling cs	TSHR antag	ELG1 repair inh	VP16 counter	RORg inh
CC[C@H](C)[C@H](NC(=O)[C@H](CC(=O)O)NC(=O)[C@H](CC(C)C)NC(=O)[C@H](Cc1cnc[nH]1)NC(=O)[C@H](C)NC(=O)[C@H](Cc1ccccc1)NC(=O)[C@H](Cc1ccc(O)cc1)NC(=O)[C@@H](NC(=O)[C@H](C)NC(=O)[C@H](CCC(=O)O)NC(=O)[C@H](CCC(=O)O)NC(=O)[C@H](CC(=O)O)NC(=O)CCC(=O)O)C(C)C)C(=O)N[C@H](C(=O)N[C@@H](Cc1c[nH]c2ccccc12)C(=O)O)[C@@H](C)CC	2.9	nt	nt	-8.5%	-0.1%
CCOc1ncccc1C(=O)OCC(=O)Nc1c(C)cc(C)cc1C	-1.7	-3.8	-0.1%	4.1%	-7.4%
CN1CCc2ccc3c4c2[C@]1(C)Cc1cccc(c1-4)OCO3	-17.6	nt	nt	-2.3%	-21.2%
CC(C)c1nc2oc3c(NCc4cccnc4)ncnc3c2c2c1CCC2	0.1	-4.1	8.2µM*	-10.3%	-3.5%
Cc1ccc(Cl)cc1N1CCN(Cc2nc3ccsc3c(=O)[nH]2)CC1	0.3	-7.9	0.0%	?	11.2µM*
O=C(Nc1nc2ccccc2s1)c1cnccn1	0.2	-5.9	?	5.01µM*	3.16µM*
O=C(Nc1cccc(-c2cnc3ccccc3n2)c1)c1cccc(NC(=O)c2ccco2)c1	0.2	-29.1	10.3µM*	?	?
CCc1c(OC(C)=O)c2ccccc2n(C)c1=O	1.2	7.8	?	-1.3%	-20.0%
CC(NC(=S)Nc1ccc(Cl)cc1)C(c1ccccc1)N1CCOCC1 (stereo not given)	0.8	1.1	1.6%	6.31µM*	6.31µM*
CC(=O)Nc1ccc(C(=O)NCC2CCCCC2)cc1	2.1	1.6	?	25.5%	37.3%
COc1ccccc1Nc1nc(NCCC(C)C)nc(N)c1[N+](=O)[O-]	-3.2	-7.8	20.6µM*	0.9%	-18.6%
CCC[C@@H](CNC)NC[C@H](Cc1ccccc1)NCCCCc1ccccc1	1.8	-0.5	-19.1%	0.6%	-34.3%
COc1ccc(C2NC(=O)NC(C)=C2[N+](=O)[O-])cc1 (stereo not given)	-0.4	0.9	4.3%	15.1%	11.4%
Cc1ccccc1NC1=NCC(c2ccc([N+](=O)[O-])cc2)S1 (stereo not given)	0.5	4.1	?	22.4µM*	?
O=C(NC(=S)NNC(=O)c1ccco1)c1ccccc1	nt	4.7	-9.8%	11.2µM*	11.2µM*
CCN(CC)C(=O)/C(C#N)=C/c1cc(O)c(O)c([N+](=O)[O-])c1	nt	nt	nt	-4.5%	14.0%[10 µM]
Cc1nc(C)c(-c2ccc(SCC(=O)Nc3ccc(F)cc3F)nn2)s1	nt	-5.7	18.3µM*	-4.4%	27.2%
CC(C)[C@H](NC(=O)[C@H](CC(=O)O)NC(=O)CNC(=O)[C@@H](N)CCCN=C(N)N)C(=O)O	-0.2	nt	nt	4.7%	5.0%
CCN(CC)S(=O)(=O)c1ccc(OC)c(NC(=O)C(C)Oc2ccc3c(C)cc(=O)oc3c2)c1 (stereo not given)	0.4	-3.8	20.6µM*	-15.6%	37.3%
O=C(COc1ccccc1)Nc1nnc(-c2ccc(F)cc2)o1	nt	25.2	0.0%	6.31µM*	?
O=C(C#Cc1ccccc1)c1ccc([N+](=O)[O-])cc1	0.0	-25.0	-6.9%	7.94µM*	11.2µM*
O=C(CN1C(=O)c2ccccc2C1=O)NC1CCC(O)CC1 (stereo not given)	nt	17.9	4.8%	nt	nt

Screening results (PubChem)
